# Bioassay records deposited in PubChem by Sanford-Burnham Center for Chemical Genomics.
# CYP2C9 inhib: blockers of cytochrome P450 2C9 activity – biochemical, luminescence, ADME assay, primary screen; P11712; CYP2C9 Supersomes, luciferin-H conversion; inhibition, % at 5 µM; actives 20% (n = 96,000); AID 777, 2007;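 active means blocking of liver enzyme CYP2C9 beyond about 50% at 5 µM, limit read from the data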
# Pyk2 oligo antag: antagonists of Pyk2 self-association, primary screen, Q293 cells, FERM NanoBiT luminescence, HTS; active compounds read low; z-score (the deposit names both 25 µM and 10 µM); actives 0.83% (n = 99,000); Protein-tyrosine kinase 2-beta (Homo sapiens), Q14289;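 active means Z-score of -3 or lower, scaled per plate to the spread of control and sample wells; inactive means z-score above -3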;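 further: negative z-score means lost luminescence so less FERM oligomerization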
# CYP2C19 inh: blockers of cytochrome P450 2C19 activity – biochemical, luminescence, ADME assay, primary screen. CYP2C19 Supersomes, luciferin-H EGE luminescence, 30 min. inhibition, % at 5 µM. actives 21% (n = 96,000). AID 778, 2007;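 active means CYP2C19 inhibition above a set limit at 5 µM in the primary screen, cut at about 50% in these data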;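 further: plate controls were negative control wells for no effect and 2.5 mM tranylcypromine positive control for full effect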
# CYP2C19 act: human CYP2C19 activators, primary screen, biochemical, luminescence; 96,000 tested, under 10 active; activation factor at 5 µM; recombinant CYP2C19, luciferin-H EGE luminescence; active compounds read high; 0 = fully inhibited enzyme, 1 = untreated enzyme; Cytochrome P450 2C19 (Homo sapiens), P33261; AID 1025, 2008;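 active means activation factor of at least 2 at 5 µM in the primary screen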;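 further: 0 = wells with 2.5 mM tranylcypromine and 1 = vehicle-only wells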
# CYP2C9 act: human CYP2C9 activators, primary screen, biochemical, luminescence; activation factor at 5 µM; AID 1024, 2008; actives 1.4% (n = 96,000); recombinant CYP2C9, luciferin-H conversion; active compounds read high; factor 1 = untreated enzyme, 0 = blocked;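 active means activation factor of 2 or more for CYP2C9 at a 5 µM dose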;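 further: 0 = sulfaphenazole-blocked wells and 1 = vehicle-only wells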
# * hit, by the source's call; . = no result given. A selection: hits, their analogues and other compounds. The true share with any hit is near 28%.
SMILES,CYP2C9 inhib,Pyk2 oligo antag,CYP2C19 inh,CYP2C19 act,CYP2C9 act
CCC(C(=O)c1ccc(O)cc1)c1ccccc1 (stereo not drawn),-28.9,-0.12,52.0*,0.5,1.3
CCN(CC)C(=O)CSc1ncnc2sc(-c3ccccc3)cc12,92.9*,-1.92,96.6*,0,0.1
Cc1cccc(CN2C(=O)N/C(=C/c3cc(C)n(-c4cc(C)ccn4)c3C)C2=O)c1,61.2*,0.78,44.9,0.6,0.4
COc1cccc(CNC2CCCC2)c1,-12.1,1.52,14.5,0.9,1.1
Cc1ccc(NC(=O)CS(=O)CC(=O)N(c2ccc(C)cc2)C(C)C(=O)NC2CCCCC2)cc1 (stereo not drawn),.,-1.06,.,.,.
CN(C)c1ccc(/C=C/c2cc[n+]([O-])cc2)cc1,54.0*,.,91.6*,0.1,0.5
CCOc1ccc(S(=O)(=O)Nc2ccccc2C(=O)NCC2CCCO2)cc1 (stereo not drawn),34.9,-0.5,71.3*,0.3,0.7
O=C(Nc1ccccc1Cl)c1cccc(COc2cc(Cl)ccc2Cl)c1,-4.1,1.45,-2.1,1,1
OC(CN1CCOCC1)CN(c1ccccc1)c1ccccc1 (stereo not drawn),64.9*,-0.24,69.5*,0.3,0.4
CCn1c(COc2ccc(C(C)C)cc2)nnc1SCC(=O)Nc1nccs1,28.1,-0.59,18.9,0.8,0.7
CCOC(=O)Cn1nnnc1C(CC)N(Cc1cc2c(C)cc(C)cc2[nH]c1=O)C1CCCC1 (stereo not drawn),3.8,.,0.9,1,1
O=C(Cc1ccc(Cl)cc1)Nc1cccc(-c2nnc(-c3ccco3)o2)c1,77.6*,-1.6,80.4*,0.2,0.2
CNc1c2c(nn1C)CCCC2,-48.3,.,-2.2,1,1.5
Cn1c(=O)c2c(nc(NCc3ccccc3)n2CCCc2ccccc2)n(C)c1=O,41.2,-0.86,26.2,0.7,0.6
CC(C(=O)N1CCc2ccccc21)N1CCc2ccccc2C1 (stereo not drawn),.,0.15,.,.,.
Cc1cccc(-c2oc(C)c(C)[n+]2[O-])c1,-5.5,-0.42,7.9,0.9,1.1
Cc1noc(C)c1COC(=O)CCOc1ccccc1,-6.8,0.5,48.5,0.5,1.1
CCN(CC(=O)NC)S(=O)(=O)c1ccc(Br)cc1,-26.5,-0.41,52.3*,0.5,1.3
O=C(Cc1ccccc1)Nc1cc(C(=O)c2ccccc2)ccc1N1CCOCC1,89.7*,-1.04,68.7*,0.3,0.1
Cc1nc2sccc2c(=O)n1-c1cccc(Cl)c1,13.5,-0.28,70.3*,0.3,0.9
COc1ccc(CNC(=O)Oc2ccccc2)cc1Cl,-140.3,0.24,62.9*,0.4,2.4*
CCOc1ccc(C(=O)Nc2c(C(N)=O)oc3ccccc23)cc1,.,-2.17,.,.,.
COc1ccccc1CNC(=O)CSc1nc(-c2ccccc2)cn1N,86.7*,0.34,93.3*,0.1,0.1
CCC1(c2cccc(Cl)c2)NC(=O)N(Cc2cc(C(=O)OC)c(C)o2)C1=O (stereo not drawn),-0.4,0.02,62.2*,0.4,1
CC1CCC2(CC1)NC(=O)N(CC(=O)NC(=O)NC1CCCC1)C2=O (stereo not drawn),34.9,1.37,7.9,0.9,0.7
SMILES,CYP2C9 inhib,Pyk2 oligo antag,CYP2C19 inh,CYP2C19 act,CYP2C9 act
CN(C(=O)CSc1nc(-c2ccc(F)cc2)cs1)C1CCS(=O)(=O)C1 (stereo not drawn),-264.2,0.53,37.3,0.6,3.6*
CCOc1c(Cl)cc(CNC(C)(C)CC(C)(C)C)cc1OC,-4.6,0.07,90.9*,0.1,1
O=C(CSc1oc(-c2cccs2)nc1S(=O)(=O)c1ccc(F)cc1)NCC1CCCO1 (stereo not drawn),49.9,.,64.4*,0.4,0.5
Cc1ccc(NCc2ccccc2O)cc1,11.8,-0.24,65.8*,0.3,0.9
CCOc1cc(/C=C2/C(=N)N3C=CSC3=NC2=O)ccc1OCCCOc1ccccc1C,73.7*,0.33,35.9,0.6,0.3
Clc1ccc2[nH]c3c(NCCN4CCOCC4)ncnc3c2c1,-15.0,0.64,-10.4,1.1,1.1
CC(SCc1ccccc1)C(=O)N/N=C/c1cc2c(cc1Br)OCO2 (stereo not drawn),69.7*,-0.91,35.3,0.6,0.3
OC1(c2ccccc2)C/C(=N\n2cnnc2)C=C1c1ccccc1 (stereo not drawn),95.3*,-0.61,98.8*,0,0
COC(C)(C)[C@]12CC(O)(c3ccccc3)ON1[C@H]1CCCCC1N2O (stereo partly drawn),-18.7,-0.5,30.3,0.7,1.2
CC(=O)C(Sc1ccc2nnc(-c3ccc(F)cc3)n2n1)C(C)=O,69.6*,.,12.6,0.9,0.3
COC(=O)CSc1nnc(-c2ccoc2C)n1-c1ccc(OC)cc1,7.6,-0.42,39.4,0.6,0.9
CCn1cc(C(=O)N2CCCC2)c(=O)c2cc(S(=O)(=O)N3CCOCC3)ccc21,4.2,0.07,-11.4,1.1,1
COC(=O)c1sc2cnccc2c1N,30.7,0.76,21.1,0.8,0.7
CCN(CC)S(=O)(=O)c1cccc(C(=O)N[C@H](C(=O)O)C(C)C)c1,-5.7,0.58,-15.8,1.2,1.1
COc1cccc(-c2nn(-c3ccccc3)cc2C(=O)Nc2nccs2)c1,45.6,-3.65*,18.2,0.8,0.5
Cc1nnc(SCCn2c(N3CCN(Cc4ccccc4)CC3)nc3c2c(=O)[nH]c(=O)n3C)s1,59.2*,-0.51,71.1*,0.3,0.4
Cc1cccc(Oc2nc(-c3ccccc3)cc(C)c2S(C)(=O)=O)c1C,92.8*,0.04,63.2*,0.4,0.1
NC(=O)c1oc2ccccc2c1NC(=O)CCc1ccccc1,-124.3,.,81.6*,0.2,2.2*
CSc1nnc2c(n1)OC(C1CC=C(C)CC1)Nc1ccccc1-2 (stereo not drawn),-25.6,.,-9.4,1.1,1.3
CCC1(C)Cc2c(sc3nnn(CC(=O)Nc4ccccc4)c(=O)c23)CO1 (stereo not drawn),67.9*,-1.38,88.9*,0.1,0.3
O=C(CN1C(=O)C2C3c4ccccc4C(c4ccccc43)C2C1=O)N1CCOCC1 (stereo not drawn),-0.9,0.31,3.6,1,1
Cc1ccc(C2CC(C(F)(F)F)n3nc(C(=O)NCc4ccco4)cc3N2)cc1 (stereo not drawn),5.4,0.96,36.3,0.6,0.9
